# Only a selection was taken, and hits are over-represented in it overall.
# LmPK inhibitor: LmPK (Leishmania mexicana) enzyme inhibition | Q27686 | purified LmPK, Kinase-Glo ATP luminescence, 1 h | Potency, µM (highest dose often 57.5 µM), for inactives: top-dose activity change, negative = inhibition, most hits filed as inhibitors | 0.37% of 290,000 active; also: potency is read from the fitted curve at half-maximal effect; % is scaled to controls: 0 for no effect and ±100 for the full control effect
# Target sequence (Q27686 whole entry, looked up): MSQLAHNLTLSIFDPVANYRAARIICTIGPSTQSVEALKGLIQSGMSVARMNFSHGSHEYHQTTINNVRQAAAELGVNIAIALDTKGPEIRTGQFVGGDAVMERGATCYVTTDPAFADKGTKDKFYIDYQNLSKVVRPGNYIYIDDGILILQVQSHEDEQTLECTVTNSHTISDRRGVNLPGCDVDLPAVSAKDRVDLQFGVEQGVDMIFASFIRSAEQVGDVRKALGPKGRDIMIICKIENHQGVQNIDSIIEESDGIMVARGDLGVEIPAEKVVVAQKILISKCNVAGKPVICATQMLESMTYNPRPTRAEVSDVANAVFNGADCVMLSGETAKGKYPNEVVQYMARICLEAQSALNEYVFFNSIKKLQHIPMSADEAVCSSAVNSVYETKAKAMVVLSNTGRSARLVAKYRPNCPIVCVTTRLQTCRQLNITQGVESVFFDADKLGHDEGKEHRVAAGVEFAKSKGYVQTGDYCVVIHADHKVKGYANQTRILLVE
#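 Pyruvate kinase activity monitored as ATP production (luciferase luminescence). Conditions: 0.1 nM enzyme, 0.5 mM PEP, 0.1 mM ADP, 1 h, RT; normalized against uninhibited and no-enzyme wells.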
# CHX counter: counter-screen for Shiga toxin inhibitors: cycloheximide protein synthesis inhibition; cell reporter, cycloheximide protein synthesis inhibition counterscreen; max response, %; 12% of 300,000 active; AID 2314; in the data active = max response mostly above about 13%, no sharp cut-off; inactive = mostly below about 14%; also: read at 38.3 µM for the half of the compounds with a filed dose; 0% is about no effect
# Shiga inhibitor: inhibitors of Shiga toxin in Vero cells | inhibition, % at 38.7 µM | Vero cells, Shiga toxin protein synthesis inhibition reporter | 9.2% of 290,000 active | AID 2315; in the data active = inhibition mostly above about 28%, no sharp cut-off; inactive = mostly below about 43%; also: 0% is about no effect
# SARS PLP yeast: inhibitors of SARS-CoV papain-like protease in yeast; S. cerevisiae expressing SARS-CoV PLpro, growth rescue; Potency, µM (top dose mostly 32.9 µM), inactives show top-dose activity, positive = growth rescue, most hits filed as activators; 0.19% of 330,000 active; AID 485353; calls by dose curve; also: potency is read from the fitted curve at half-maximal effect; 0% is about no effect; nearly all actives have a fitted effect of over 55% in size
# NS1 function inh: inhibitors of influenza NS1 protein function. Potency, µM (series often up to 46.1 µM), for the others: at the highest dose activity, positive = more growth. 0.4% of 270,000 active; calls by dose curve; also: potency is read from the fitted curve at half-maximal effect; actives are rising curves; nearly all actives have a fitted effect of over 50% in size
#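 OD600 was taken as the measure of yeast growth restored by compound in an NS1-expressing S. cerevisiae strain. Cells had been washed out of glucose medium and diluted 1:100 into galactose -URA medium, pH 6.0.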
# Tb PYK inh: inhibitors of Trypanosoma brucei pyruvate kinase; Q57TT1; TbPYK enzyme, Kinase-Glo Plus ATP luminescence, 45 min; Potency, µM (doses to about 76.8 µM), for the others: top-dose activity, negative = inhibition, hits mostly inhibitors; 0.12% of 410,000 active; also: potency is read from the fitted curve at half-maximal effect; % is scaled to controls: 0 for no effect and ±100 for the full control effect; nearly all actives have a fitted effect of over 50% in size
#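 Luminescent Kinase-Glo Plus end-point after 45 min room-temperature reaction of T. brucei pyruvate kinase started with 130 uM ADP (final). Buffer TEA 50 mM pH 7.2 with KCl, MgCl2, BSA, Tween-20; titration-based qHTS with fitted concentration-effect curves.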
# * hit, by the source's call; ? = inconclusive; . = no result given. Unless noted, calls follow the shape of the dose curve; as a rule, active = well fitted curve in the direction sought with a large enough effect; inconclusive = small, poorly fitted or top-dose-only effect, or another doubt; inactive = no such curve, though single readings can be large; an effect the other way counts as inactive or inconclusive.
SMILES,LmPK inhibitor,CHX counter,Shiga inhibitor,SARS PLP yeast,NS1 function inh,Tb PYK inh
Cc1cc(-c2cc(-c3ccc(Cl)cc3)on2)nc(NC2CCCC2)n1,5%,3,-7,-9%,?,-10%
COc1ccc(-n2nnnc2SCC(=O)Nc2ccc(OC)cc2OC)cc1,2%,1,-8,1%,-7%,-4%
Cc1ccc(-n2ncc3c(Nc4ccccc4C)ncnc32)cc1,.,.,.,.,.,-6%
CCOC(=O)Cc1csc(NC(=O)c2ccc(C)o2)n1,-8%,22*,52*,1%,0%,-7%
Cc1ccc2nc(Nc3ccc(C)c(F)c3)c3nncn3c2c1,.,.,.,.,.,-7%
Cc1ccccc1C(=O)Nc1ccc(N2CCOCC2)nc1,-1%,30*,58*,4%,-5%,-2%
COc1ccc2c(c1)CCc1c(C(=O)NCCc3ccc(OC)c(OC)c3)noc1-2,-2%,-1,4,7%,-7%,-5%
O=C(Oc1oc(-c2ccco2)nc1C=Nc1ccccc1)c1ccco1,8%,16*,39*,0%,-3%,?
Cc1cc(F)ccc1NC(=O)C1CSC2(C)CCC(=O)N12 (centres undefined),.,.,.,2%,.,1%
Oc1csc(Cc2nc(-c3ccc4ccccc4c3)cs2)n1,2%,38*,59*,-22%,-3%,-11%
Cc1cc(SCc2ccc(Cl)cc2)nc(=O)[nH]1,-7%,16*,8,21%,7%,-1%
Cc1c(Cl)sn(-c2ccc(Cl)cc2)c1=O,1%,35*,92*,-6%,-57%,4.5µM*
Cc1ccc(S(=O)(=O)N2CCCc3ccccc32)cc1,.,.,.,.,.,-9%
O=C1NC(=O)/C(=C\c2ccc(OCc3cnc(Cl)s3)cc2)S1,0%,-3,-4,0%,-6%,1%
O=C(CSc1ncn(-c2ccccc2)n1)N1CCc2ccccc21,4%,-2,-7,-5%,-7%,-14%
Cc1ccc(Sc2cc(C)nc(-c3ccccn3)n2)cc1,0%,31*,46,-15%,-99%,1%
C/C(=N/NC(=O)c1ccc2nc[nH]c2c1)c1cccs1,-10%,39*,55*,-1%,-8%,-5%
CC(=O)N1CCN(C2=NC(=O)/C(=C\c3cccs3)S2)CC1,-9%,5,-7,0%,5%,2%
C/C(=N\NC(=O)c1ccc([N+](=O)[O-])cc1Cl)c1ccccc1,4%,32*,56*,-1%,-2%,-11%
CCc1ccc2oc(-c3cc(NC(=O)c4cc(OC)c(OC)c(OC)c4)ccc3O)nc2c1,.,.,.,.,.,-2%
COc1cc(NC(=O)N2CCN(c3cc(-c4noc(C)n4)ccc3C)CC2)cc(OC)c1OC,.,.,.,.,.,-6%
CC(C)C1=NN(C(=O)c2ccccc2)C(O)(C(C)(C)C)C1 (centres undefined),0%,29*,21,0%,-6%,-3%
O=C(O)CCC(=O)N1CCN(c2ccccn2)CC1,1%,-2,-11,2%,5%,1%
CCn1ccc(C(=O)Nc2ccsc2C(=O)OC)n1,-7%,19,9,-9%,-56%,-2%
Cc1ccc(Cc2nc(-c3ccccn3)no2)cc1,-7%,41*,69*,-4%,-3%,3%
SMILES,LmPK inhibitor,CHX counter,Shiga inhibitor,SARS PLP yeast,NS1 function inh,Tb PYK inh
COc1ccc(CN(Cc2ccco2)c2cnc(S(C)(=O)=O)nc2C(=O)Nc2ccc(C)c(C)c2)cc1,.,.,.,.,.,-8%
Cc1cc(C(=O)COC(=O)CC2Sc3ccccc3NC2=O)c(C)n1-c1ccccc1 (centres undefined),1%,66*,50*,?,17%,-5%
O=C1C2CC=CCC2C(=O)N1Cc1nnc(-c2ccccc2Br)o1 (centres undefined),-7%,26*,68*,-1%,-7%,-6%
CCC(=O)c1cn(Cc2ccccc2C#N)c2ccccc12,-3%,-1,-6,-10%,-30%,9%
CN1CCC(=O)N([C@H](CSc2ccc(Br)cc2)Cc2ccccc2)CC1,-2%,-2,-3,1%,-1%,-4%
CCCCOCCOC(=O)C1OC1(C)c1ccccc1 (centres undefined),.,.,.,.,.,4%
S=C1NC[C@H](Cc2ccccc2)N1CC1CCN(CCCC2CCCC2)CC1,.,.,.,.,.,2%
COc1ccc(/C=C2\C(=O)NC(=S)N2C(=O)c2ccc(C)cc2)cc1,-2%,35*,59*,0%,-1%,-23%
COc1ccc(CCN2C(=O)c3[nH]nc(-c4ccccc4O)c3C2c2ccc(OC)c(OC)c2)cc1 (centres undefined),.,.,.,.,.,-8%
